Compounds with a hit are over-represented: about 0.74% of the library has one in this group of screens.
Cardiac RTF inh = cardiac RTF calcium sensitivity inhibitors, primary screen, biochemical, IANBD-TnC fluorescence, EC70 calcium | inhibition, % at 7.15 µM | IANBD-labeled cardiac RTF, Ca2+ fluorescence | AID 493244, 2011 | Troponin I, cardiac muscle (Homo sapiens) + Troponin T, cardiac muscle (Homo sapiens) + … | 340,000 compounds, 0.12% hits;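 active = inhibition above the mean inhibition of all tested compounds plus 3 SD, cut at about 17% in these data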;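 also: assay run at fixed EC70 calcium of 1.6 mM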
RTF Ca sens act = cardiac RTF calcium sensitivity activators, primary screen, biochemical, IANBD-TnC fluorescence, EC20 calcium; activation, % at 7.2 µM; Troponin I, cardiac muscle (Homo sapiens) + Troponin T, cardiac muscle (Homo sapiens) + …; 340,000 compounds, 0.24% hits; IANBD-labeled TnC RTF fluorescence at EC20 calcium; 0% EC20 calcium, 100% full calcium;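 active = activation above the mean over all tested compounds plus 3 SD, cut at about 30% in these data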;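 also: rise in fluorescence read as greater calcium sensitivity of cardiac thin filaments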
C-LANA FP = inhibitors of KSHV C-LANA binding to DNA, primary screen, biochemical, fluorescence polarization, FAM-LBS DNA, MBP-C-LANA, single point. Kaposi's sarcoma herpesvirus LANA C-terminal domain (residues 932-1162) DNA binding. inhibition, % at 9 µM. AID 504423, 2011. 340,000 compounds, 0.078% hits;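 active = highest replicate inhibition at or above 60% at 9 µM, even if other replicates fall short; inactive = all replicates below 60% inhibition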;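 also: 0% = neutral control wells and 100% = 4 µM acridine orange control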
eLon inh = inhibitors of E. coli Lon protease, primary screen, biochemical, fluorescence polarization; P0A9M0; purified E. coli Lon protease; inhibition, % at 7.94 µM; 360,000 compounds, 0.42% hits; in the data active = inhibition above about 13%, passing the limit was not always enough;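 also: 0% = enzyme with probe and DMSO and 100% = no enzyme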
Keap1-Nrf2 PPI = Keap1-Nrf2 protein-protein interaction inhibitors, primary screen, biochemical, fluorescence polarization, single point. Keap1 Kelch-Nrf2 peptide fluorescence polarization, 1536-well. inhibition, % at 9.4 µM. 340,000 compounds, 0.15% hits; in the data active = inhibition above about 12%;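 also: human Keap1 Kelch domain with fluorescein labeled Nrf2 9mer peptide probe; 0% = neutral control wells and 100% = peptide positive control; higher means more block of Keap1 binding to Nrf2 peptide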
Target sequence (Q14145 whole entry, looked up, the tested form may be a part): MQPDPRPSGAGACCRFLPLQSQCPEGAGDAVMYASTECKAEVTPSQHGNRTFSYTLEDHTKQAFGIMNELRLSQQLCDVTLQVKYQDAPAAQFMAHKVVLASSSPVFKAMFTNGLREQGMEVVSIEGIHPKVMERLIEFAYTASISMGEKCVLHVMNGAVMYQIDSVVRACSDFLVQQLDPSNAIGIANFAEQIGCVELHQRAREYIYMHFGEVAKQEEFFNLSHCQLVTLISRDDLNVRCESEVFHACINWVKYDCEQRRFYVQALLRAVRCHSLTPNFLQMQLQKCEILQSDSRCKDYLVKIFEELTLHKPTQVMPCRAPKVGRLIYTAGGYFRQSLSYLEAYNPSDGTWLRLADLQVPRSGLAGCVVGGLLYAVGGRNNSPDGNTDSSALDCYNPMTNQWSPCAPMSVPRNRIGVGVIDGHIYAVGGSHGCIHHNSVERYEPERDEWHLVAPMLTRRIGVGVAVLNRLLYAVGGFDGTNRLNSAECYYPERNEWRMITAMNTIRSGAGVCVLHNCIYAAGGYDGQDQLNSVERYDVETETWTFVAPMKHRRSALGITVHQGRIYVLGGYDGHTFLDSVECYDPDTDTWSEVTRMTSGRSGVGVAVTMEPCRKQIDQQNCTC
eLon confirm = E. coli Lon protease inhibitor retest, confirmation, biochemical, fluorescence polarization; shares compounds with eLon inh; purified E. coli Lon; inhibition, % at 7.94 µM; 1,400 compounds, 31% hits; in the data active = inhibition above about 16%;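 also: 0% = enzyme with probe and DMSO and 100% = no enzyme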
* = called active by the depositor; i = inactive; · = not tested or not shown; + = active, no number.

SMILES | Cardiac RTF inh | RTF Ca sens act | C-LANA FP | eLon inh | Keap1-Nrf2 PPI | eLon confirm
COc1ccc(S(=O)(=O)N2CCN(Cc3ccc4c(c3)OCO4)CC2)cc1 | 2 | -1 | 1 | 43* | 0 | 2
CC1(C(=O)NS(=O)(=O)c2cccc(C#N)c2)CCN1C(=O)c1ccc(C2CCCCC2)cc1 (configuration not stated) | · | · | · | -9 | · | ·
COc1ccc(C=NOCC(=O)OCC(=O)Nc2ccc(OC)cc2)cc1 | -6 | 2 | 0 | 50* | 0 | 21*
Cc1cc2c(cc1C)NC(c1c(C)n(C)n(-c3ccccc3)c1=O)C1=C(CC(C)(C)CC1=O)N2 (configuration not stated) | -31 | 13 | 12 | 20* | -3 | 4
COc1ccc(-n2nc3c(N4CCC(C(=O)NCc5ccccc5C)CC4)nnc(C)c3c2C)cc1 | -9 | -7 | 7 | -14 | -2 | ·
Cc1ccc(/C=C/C(=O)O)cc1S(=O)(=O)NCC1CCCO1 (configuration not stated) | 8 | 2 | -2 | -9 | -1 | ·
CC(C)[C@H](NC(=O)OCc1ccccc1)C(=O)NC(C=O)Cc1ccccc1 (some centres not stated) | -1 | 2 | 2 | 55* | 2 | 59*
COC(=O)[C@H]1C[C@H](OC(=O)NCc2ccccc2F)[C@@]2(O)CN(S(=O)(=O)c3ccc(C)cc3)CC2[C@H]1C(=O)OC (some centres not stated) | · | · | · | -1 | · | ·
Cc1ccccc1OCCNc1cc(N2CCCCC2)ccc1[N+](=O)[O-] | -3 | 6 | 1 | 15* | -3 | 8
CCOC(=O)C1=C(N)Oc2cc(O)ccc2C1c1ccc(F)cc1F (configuration not stated) | -5 | -1 | -2 | 34* | -5 | -17
COC(=O)c1cc2c(C)c(C)c3ccccn3c-2c1C(=O)OC | -22 | 23 | 12 | 22* | 1 | 60*
CC(C)C[C@@H](CN)NC(=O)c1nc[nH]c1C(=O)N[C@@H](C)C(=O)CNC[C@H](C)NC(=O)c1nc[nH]c1C(=O)N[C@@H](CC(C)C)C(=O)O | -8 | -2 | 0 | 4 | -1 | ·
Cc1ccc(C(C)C)c(OCC(=O)NN=C2CCCCCCC2)c1 | -10 | 15 | 0 | 4 | -3 | ·
CCCNC(=O)C1(C)CCCN(Cc2ccc3c(c2)OCO3)C1 (configuration not stated) | · | · | · | 10 | · | ·
Cc1cc2cc(CNC(=O)c3ccc(S(=O)(=O)N4CCCCC4)cc3)ccc2n1C | -10 | 3 | 0 | 16* | -6 | -10
O=C(CC[C@H]1O[C@@H](n2cnc3c(NC(=O)c4ccccc4)ncnc32)[C@H](O)[C@@H]1O)N[C@@H](CO)c1ccccc1 | · | · | · | 2 | · | ·
O=C(O)c1ccc(CN2C(=O)CSC2=S)cc1 | 4 | 8 | -1 | 16* | -12 | -7
CCOC(=O)c1c2c3c(c(Cl)ccc3[nH]c1=O)C(=O)c1ccccc1-2 | · | · | 0 | 17* | -1 | 38*
Cc1noc(C)c1S(=O)(=O)NC(=O)C1(C)CCN1C(=O)C1(c2ccc(Cl)cc2)CC1 (configuration not stated) | · | · | · | -10 | · | ·
O/C(=C\c1nc2ccccc2[nH]1)c1cccs1 | -18 | 17 | 1 | 12 | -5 | ·
O=C(NN1S(=O)(=O)c2ccccc2S1(=O)=O)c1ccc(Br)cc1 | -5 | 5 | -1 | 5 | 0 | ·
Cc1cc(/C=N/NC(N)=S)c(O)c(/C=N/NC(N)=S)c1 | -266 | 166* | 32 | + | 0 | 189*
CCOc1cc(/C=C2\CCCc3c2nc2ccccc2c3C(=O)O)ccc1OC | -25 | 9 | 3 | 115* | 2 | 66*
COc1ccc(/C=C(\C#N)c2nc3ccccc3[nH]2)cc1O | -1 | -6 | -1 | -3 | -3 | ·
Cn1cccc1C1Nc2ccccc2NC2=C1C(=O)CC(C)(C)C2 (configuration not stated) | -17 | 7 | 5 | 39* | 2 | -10
SMILES | Cardiac RTF inh | RTF Ca sens act | C-LANA FP | eLon inh | Keap1-Nrf2 PPI | eLon confirm
CCNC(=S)N=Nc1c(O)[nH]c2ccc(C(C)C)cc12 | -7 | 8 | 0 | 23* | 0 | 20*
CCCCCCc1nc2nc(Cl)c(Cl)nc2[nH]1 | · | · | · | 5 | · | ·
c1ccc(-c2cc3nc(NCc4cccs4)nc(NCc4ccc5occc5c4)c3s2)cc1 | · | · | · | -15 | · | ·
CNC(=O)c1csc(-c2ccc(Cl)cc2)n1 | 9 | 1 | 1 | -9 | 2 | ·
CN1C(=O)CCS(=O)(=O)C1c1ccc(Cl)c(Cl)c1 (configuration not stated) | · | · | · | -5 | · | ·
O=C(CN1C(=O)C2CC=C(Cl)CC2C1=O)NCc1ccccc1 (configuration not stated) | -8 | 3 | 7 | 34* | -3 | 38*
CCOC(=O)c1c(C)nsc1NC(=O)C1(C)CCN1C(=O)CC (configuration not stated) | · | · | · | 0 | · | ·
COc1cc(NC(=O)c2ccccn2)cc(OC)c1OC | -9 | 13 | 0 | 4 | -4 | ·
COc1ccc([N+](=O)[O-])cc1NC(=O)C(C)c1ccccc1 (configuration not stated) | -4 | -4 | -1 | 22* | -1 | -1
CCCCn1nnnc1C(c1cc2ccccc2o1)N1CCN(c2ncccc2C#N)CC1 (configuration not stated) | · | · | · | 2 | · | ·
O=C1[C@H]2[C@@H](c3ccccc3)N[C@]3(CCCN(Cc4ccco4)C3=O)[C@H]2C(=O)N1Cc1ccccc1 | · | · | · | 96* | · | -4
CC(C)(CC1(C)NC(=O)NC1=O)OCc1ccccc1 (configuration not stated) | 0 | -3 | 4 | 1 | -1 | ·
O[C@@H]1C[C@H](c2ccc(Cl)cc2)N(Cc2cccs2)C[C@H]1n1cc(-c2ccc(F)cc2)nn1 | · | · | · | -5 | · | ·
CC(=O)Nc1ccc(S(=O)(=O)NCc2ccc3[nH]c(C)cc3c2)cc1 | -7 | 1 | 1 | 19* | -4 | 7
CN1CCc2c(sc(NC(=O)c3ccc(C(=O)c4ccccc4)cc3)c2C(N)=O)C1 | -4 | -7 | 1 | 45* | -2 | -46
Nc1ncnc2c1ncn2[C@@H]1O[C@H](C(=O)NCCCN2CCCC2=O)[C@@H](O)[C@H]1O | · | · | · | -12 | · | ·
N#Cc1ccsc1NC(=O)CSc1nncs1 | -14 | 10 | 20 | 28* | 3 | 31*
C[C@H]1CN([C@@H](C)CO)C(=O)c2cc(Br)cnc2O[C@H]1CN(C)Cc1ccccc1C(=O)O | · | · | · | 2 | · | ·
O=C(Nc1ccncc1)c1cc(S(=O)(=O)N2CCCC2)ccc1Cl | 3 | -12 | -2 | 21* | -6 | -5
OCC[C@@H]1C[C@H](O)[C@@H](O)[C@@]2(OCc3ccc4ccccc4c32)O1 | · | · | · | 0 | · | ·
CC1(C(=O)NS(=O)(=O)c2cccc(OC(F)F)c2)CCN1C(=O)C1CCCCC1 (configuration not stated) | · | · | · | -3 | · | ·
